High-throughput results (PubChem BioAssay)
Only some compounds are listed: those with a hit (about 1.5% of all), similar ones and a draw of the others.
TPT1 inh – Candida albicans TPT1 enzyme inhibitors, primary screen, biochemical, fluorescence polarization | inhibition, % at 5 µM | AID 1962, 2009 | tRNA 2'-phosphotransferase TPT1 (Candida albicans SC5314) | recombinant caTPT1, FP RNA substrate dephosphorylation | 300,000 tested, 0.81% active;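 active = inhibition above the mean of all tested compounds plus 3 SD, set per screening campaign, cut at about 24% in these data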;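 note: plate controls were DMSO alone for no effect and ferristatin control at 100 nM for full effect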
RTF Ca sens inh – cardiac RTF calcium sensitivity inhibitors, primary screen, biochemical, IANBD-TnC fluorescence, EC70 calcium; Troponin I, cardiac muscle (Homo sapiens) + Troponin T, cardiac muscle (Homo sapiens) + …; IANBD-labeled cardiac RTF, Ca2+ fluorescence; inhibition, % at 7.15 µM; 340,000 tested, 0.12% active;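 active = inhibition above the mean inhibition of all tested compounds plus 3 SD, cut at about 17% in these data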;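 note: assay run at fixed EC70 calcium of 1.6 mM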
IDE act – human IDE activators in live cells, primary screen, fluorescence polarization, HEK cells, FAbeta-B substrate; Insulin-degrading enzyme (Homo sapiens), P14735; FAbeta-B cleavage; 0% vehicle, 100% cell-free pure enzyme wells; activation, % at 5.96 µM; 340,000 tested, 0.073% active; AID 493087, 2011;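 active = activation above the mean of all tested compounds plus 3 SD, set per screening campaign, cut at about 17% in these data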
Target sequence (P14735 whole entry, looked up): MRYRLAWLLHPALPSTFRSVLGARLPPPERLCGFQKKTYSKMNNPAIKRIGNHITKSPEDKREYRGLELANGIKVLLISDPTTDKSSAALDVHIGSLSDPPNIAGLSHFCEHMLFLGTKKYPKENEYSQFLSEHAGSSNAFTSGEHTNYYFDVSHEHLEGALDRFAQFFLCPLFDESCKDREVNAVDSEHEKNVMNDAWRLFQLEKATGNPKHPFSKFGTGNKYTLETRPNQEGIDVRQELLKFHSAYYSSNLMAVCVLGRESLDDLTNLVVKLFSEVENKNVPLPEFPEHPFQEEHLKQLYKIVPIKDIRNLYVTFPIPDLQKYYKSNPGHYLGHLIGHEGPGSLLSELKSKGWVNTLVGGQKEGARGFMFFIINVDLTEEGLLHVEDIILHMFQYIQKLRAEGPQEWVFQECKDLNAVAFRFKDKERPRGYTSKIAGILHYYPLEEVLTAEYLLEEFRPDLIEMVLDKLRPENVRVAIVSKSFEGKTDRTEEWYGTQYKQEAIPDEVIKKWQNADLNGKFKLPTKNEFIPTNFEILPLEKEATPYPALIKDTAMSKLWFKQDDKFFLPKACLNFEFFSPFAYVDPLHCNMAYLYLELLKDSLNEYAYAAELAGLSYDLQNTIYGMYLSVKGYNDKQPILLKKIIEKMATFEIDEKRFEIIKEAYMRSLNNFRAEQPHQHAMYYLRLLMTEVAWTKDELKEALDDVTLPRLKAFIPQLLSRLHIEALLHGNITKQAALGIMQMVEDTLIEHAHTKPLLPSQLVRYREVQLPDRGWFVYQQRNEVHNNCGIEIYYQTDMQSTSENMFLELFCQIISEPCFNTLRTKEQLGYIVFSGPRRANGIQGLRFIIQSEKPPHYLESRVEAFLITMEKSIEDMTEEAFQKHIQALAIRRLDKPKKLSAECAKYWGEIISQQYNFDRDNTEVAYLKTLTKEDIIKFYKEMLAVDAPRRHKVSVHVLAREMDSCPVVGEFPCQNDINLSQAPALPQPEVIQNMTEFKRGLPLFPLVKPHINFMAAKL
RTF Ca sens act – cardiac RTF calcium sensitivity activators, primary screen, biochemical, IANBD-TnC fluorescence, EC20 calcium | Troponin I, cardiac muscle (Homo sapiens) + Troponin T, cardiac muscle (Homo sapiens) + … | IANBD-labeled TnC RTF fluorescence at EC20 calcium; 0% EC20 calcium, 100% full calcium | activation, % at 7.2 µM | 340,000 tested, 0.24% active | AID 493008, 2010;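 active = activation above the mean over all tested compounds plus 3 SD, cut at about 30% in these data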;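 note: rise in fluorescence read as greater calcium sensitivity of cardiac thin filaments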
CRFR2-BP ag – agonists of CRF-BP/CRF-R2 complex, primary screen, cell-based, HEK293, calcium dye fluorescence, uHTS | calcium dye fluorescence (FLIPR); percent of saturating CRF peptide response | activation, % at 13.2 µM | 350,000 tested, 0.46% active | AID 588473, 2011;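 active = activation of at least 50%, plus an integration ratio under a set limit after plate pattern correction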;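 note: plate controls were neutral control wells without compound for no effect and CRF at EC100 for full effect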
IDE inh – human IDE inhibitors in live cells, primary screen, fluorescence polarization, HEK cells, FAbetaB substrate. Insulin-degrading enzyme (Homo sapiens), P14735. FAbetaB cleavage. inhibition, % at 5.59 µM. 320,000 tested, 0.41% active;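 active = percent inhibition above the average of all tested compounds plus 3 SD, set per screening campaign, cut at about 16% in these data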;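 note: IDE supplied by intact live HEK cells; FP after avidin binding of uncleaved biotin substrate so inhibition keeps polarization high; 0% = DMSO wells and 100% = 60 µM reference IDE inhibitor Ii1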
IDE inh confirm – human IDE inhibitors in live cells, confirmation, fluorescence polarization, HEK cells, FAbetaB substrate | shares compounds with IDE inh | FAbetaB cleavage | inhibition, % at 5.59 µM | 1,200 tested, 51% active;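 active = mean inhibition across triplicate wells above the cutoff set by the earlier primary insulin-degrading enzyme screen, cut at about 16% in these data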;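 note: 0% = DMSO wells and 100% = 60 µM reference IDE inhibitor Ii1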
HEK cytotox – cytotoxicity in HEK cells, cytotoxicity control for IDE inhibitor project, cell-based, luminescence. shares compounds with IDE inh. HEK293 cytotoxicity, ATP luminescence. 1,200 tested, 28% active. inhibition, % at 5.59 µM; in the data active = inhibition above about 22%;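 note: 0% = vehicle wells and 100% = reference cytotoxic drug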
An asterisk follows results filed as active; . = no result given.

SMILES | TPT1 inh | RTF Ca sens inh | IDE act | RTF Ca sens act | CRFR2-BP ag | IDE inh | IDE inh confirm | HEK cytotox
NC(=O)C1CCN(C(=O)NC2CC(=O)N(c3ccc4c(c3)OCCO4)C2)CC1 (stereo not given) | 0.4 | 4.8 | 4.5 | -5.7 | 4.3 | 2.6 | . | .
O=[N+]([O-])c1ccc(OCc2cnc(Cl)s2)c([N+](=O)[O-])c1 | -3.2 | 0.6 | -3.6 | 2.0 | 1.3 | -0.8 | . | .
S=C(NCC1CCCO1)N1CCN(c2cccc(Cl)c2)CC1 (stereo not given) | 1.8 | 2.2 | 3.0 | 1.7 | -1.1 | 4.2 | . | .
Cc1ccc(C(=O)Nc2cccc3cccnc23)cc1C | -0.1 | 1.9 | 3.6 | 1.3 | -2.5 | 0.7 | . | .
CC(=O)N1N=C(c2ccccc2)CC1c1cn(Cc2ccccc2)c2ccccc12 (stereo not given) | 2.1 | 1.6 | -4.2 | -0.1 | 2.4 | 3.5 | . | .
CSC1=NSC2=NC(=O)/C(=C\c3cccs3)C(=N)N12 | 1.8 | 3.2 | 2.1 | 6.3 | 0.3 | 1.9 | . | .
Cc1c(C(=O)NCc2ccccn2)sc2nc(-c3ccc(F)cc3)cn12 | -3.2 | 1.0 | -11.1 | 4.0 | 1.7 | 19.6* | 11.3 | 62.5*
COc1cccc(C(=O)CC(=O)C(=O)Nc2cc(OC)c(OC)c(OC)c2)c1 | -2.2 | . | . | . | . | 0.6 | . | .
O=C1NC(=S)CN1c1ccccc1 | -18.8 | 0.2 | -31.5 | 2.4 | 1.5 | 23.8* | 4.7 | 7.1
CN(CC(=O)Nc1ccc2c(c1)CCC2)CC(=O)Nc1ccccc1Br | -3.0 | -13.4 | -5.0 | 2.3 | -1.6 | 18.7* | 4.0 | 7.5
COc1ccc2cc(S(=O)(=O)N3CCOCC3)ccc2c1 | -1.3 | -9.5 | -4.4 | -2.8 | 0.1 | -4.2 | . | .
O=C(C1CCCCC1)N1CCN(c2ccnc3cc(Cl)ccc23)CC1 | 6.2 | -7.7 | -43.9 | 11.8 | -4.1 | 23.8* | 23.0* | 42.4*
COc1cccc(CN2CC(C(=O)NCCc3nccs3)CCC2=O)c1 (stereo not given) | . | . | . | . | -2.1 | . | . | .
Cc1sc(N=Nc2ccc(N(C)C)cc2)[n+]([O-])c1C | . | . | . | . | -1.1 | . | . | .
COC(=O)c1ccc2c(c1)C(C)(C)C(/C=C/c1ccc(O)cc1)=[N+]2C | 19.7 | -19.6 | -25.4 | 11.9 | 51.2* | 16.2* | 20.6* | 122.0*
CCOC(=O)C1=C(CSc2nc3c(cc2C#N)CCC3)OC(N)=C(C#N)C1c1ccccc1 (stereo not given) | 3.8 | -9.9 | -7.9 | -7.4 | 1.3 | 17.4* | 0.1 | 7.8
O=C(c1ccco1)N1CCN(c2ccnc3cc(Cl)ccc23)CC1 | 2.3 | 2.7 | -17.1 | -0.2 | -2.9 | 26.3* | 17.6* | 13.5
CC(=O)Nc1ccc2c(O)cc(S(=O)(=O)O)cc2c1 | . | -5.5 | 4.2 | 0.7 | 4.6 | . | . | .
COc1ccc(C)cc1Nc1n[n+](-c2ccccc2)c(-c2ccc(NC(C)=O)cc2)s1 | 6.4 | -0.1 | -3.7 | 4.3 | 5.7 | 1.3 | . | .
COc1ccccc1N/C(N)=N/c1nc(C(F)(F)F)cc(=O)[nH]1 | 6.9 | -0.9 | -9.1 | 2.8 | 0.9 | 18.4* | 7.3 | 11.8
O=C(NNC(=S)NC(=O)c1cccc([N+](=O)[O-])c1)c1ccc(O)cc1 | 4.0 | 0.5 | -2.1 | 4.9 | 0.2 | 10.7 | . | .
Cc1cc2nc(-c3ccc(SCc4ccc(C#N)cc4)nc3)[nH]c2cc1C | -2.9 | -11.4 | -9.8 | -14.6 | 1.1 | 17.1* | 3.5 | 19.9
